Reference: PubChem BioAssay (NCI)
About 83,000 compounds went through this panel and 20% of them were active in at least one assay; those are over-represented in the sample as a whole.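 For each line, cells grew in 96-well plates with the test compound present at a single concentration for 48 hours.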 Active and inactive are the calls of the source. Rule for the calls: active = growth percent below 10; inactive = the rest.

How the values were obtained:
Assay in all cases: NCI-60 one-dose screen, 48 h (100 = growth as untreated, 0 = no growth, -100 = all killed)
Settings in all cases: 10 µM unless noted
SR leukemia = tested on: SR leukemia
RPMI-8226 leukemia = tested on: RPMI-8226 leukemia
OVCAR-8 ovarian = tested on: OVCAR-8 ovarian
OVCAR-5 ovarian = tested on: OVCAR-5 ovarian
SK-OV-3 ovarian = tested on: SK-OV-3 ovarian
IGROV1 ovarian = tested on: IGROV1 ovarian
OVCAR-3 ovarian = tested on: OVCAR-3 ovarian
HS 578T breast = tested on: HS 578T breast
NCI/ADR-RES ovarian = tested on: NCI/ADR-RES ovarian
T-47D breast = tested on: T-47D breast
BT-549 breast = tested on: BT-549 breast
MDA-MB-435 melanoma = tested on: MDA-MB-435 melanoma
SW-620 colon = tested on: SW-620 colon
MCF7 breast = tested on: MCF7 breast
HCT-116 colon = tested on: HCT-116 colon
HCC-2998 colon = tested on: HCC-2998 colon
KM12 colon = tested on: KM12 colon
OVCAR-4 ovarian = tested on: OVCAR-4 ovarian

Measured: growth

Cc1ccc(C)c2c1C(=O)OC2=O
inactive: SR leukemia 10.4% | RPMI-8226 leukemia 109% | OVCAR-8 ovarian 106% | OVCAR-5 ovarian 90.6% | SK-OV-3 ovarian 95.2% | IGROV1 ovarian 92% | OVCAR-3 ovarian 115% | HS 578T breast 114% | NCI/ADR-RES ovarian 98.1% | T-47D breast 96.1% | BT-549 breast 104% | MDA-MB-435 melanoma 114% | SW-620 colon 107% | MCF7 breast 93.5% | HCT-116 colon 96.4% | HCC-2998 colon 118% | KM12 colon 109%

Cc1ccc(/C(=N\N=C(N)N)c2ccccc2)cc1
active: RPMI-8226 leukemia -7.92% | SK-OV-3 ovarian 4.12% | IGROV1 ovarian -0.836% | OVCAR-3 ovarian -38.5% | MDA-MB-435 melanoma 0.321% | MCF7 breast 5.02% | HCT-116 colon -66.6% | HCC-2998 colon -3.26% | KM12 colon 2.94%
inactive: SR leukemia 10.8% | OVCAR-8 ovarian 22.4% | OVCAR-5 ovarian 51.4% | HS 578T breast 31.5% | NCI/ADR-RES ovarian 15.5% | T-47D breast 23% | BT-549 breast 37.5% | SW-620 colon 30.3%

OC(c1cccc(OCc2ccccc2)c1)c1nnc(-c2ccccc2)o1 (stereo unspecified)
inactive: SR leukemia 92.8% | RPMI-8226 leukemia 57.8% | OVCAR-8 ovarian 95.9% | OVCAR-5 ovarian 102% | SK-OV-3 ovarian 106% | IGROV1 ovarian 91.7% | OVCAR-3 ovarian 104% | HS 578T breast 96.9% | NCI/ADR-RES ovarian 89.7% | T-47D breast 72.9% | MDA-MB-435 melanoma 101% | SW-620 colon 104% | MCF7 breast 95.1% | HCT-116 colon 101% | HCC-2998 colon 112% | KM12 colon 90.7%

CO/C(=C1/NC(=O)C(Cc2ccc(O)c(Br)c2)N(C)C(=O)C(C)NC(=O)CCC/C=C(\C)CCC(C)OC1=O)c1ccccc1 (stereo unspecified)
inactive: SW-620 colon 18.2% | KM12 colon 26.9%
active: SR leukemia -25.9% | RPMI-8226 leukemia -57.4% | OVCAR-8 ovarian -14.6% | OVCAR-5 ovarian -2.82% | SK-OV-3 ovarian -42.2% | IGROV1 ovarian -80% | OVCAR-3 ovarian -67.5% | HS 578T breast -34% | NCI/ADR-RES ovarian -0.469% | T-47D breast -0.228% | MDA-MB-435 melanoma 3.86% | MCF7 breast -17.5% | HCT-116 colon 8.19% | HCC-2998 colon -36.6%

CCCCCCCC/C=C/CCCCCCCC1=NCC[N+]1(CCO)CCO
inactive: SR leukemia 17.4% | RPMI-8226 leukemia 38.6% | OVCAR-8 ovarian 80.6% | OVCAR-5 ovarian 77.5% | SK-OV-3 ovarian 88% | OVCAR-3 ovarian 59.9% | HS 578T breast 88.6% | NCI/ADR-RES ovarian 94.9% | T-47D breast 90.5% | BT-549 breast 98.7% | MDA-MB-435 melanoma 65.1% | SW-620 colon 71.4% | MCF7 breast 66.5% | HCT-116 colon 59.8% | HCC-2998 colon 72% | KM12 colon 40.4%
active: IGROV1 ovarian -8.63%

CC(=O)c1ccc2c(c1)CCN2
inactive: SR leukemia 93.4% | RPMI-8226 leukemia 94.7% | OVCAR-8 ovarian 99.5% | OVCAR-5 ovarian 101% | SK-OV-3 ovarian 99.9% | IGROV1 ovarian 117% | OVCAR-3 ovarian 124% | HS 578T breast 114% | NCI/ADR-RES ovarian 110% | T-47D breast 105% | BT-549 breast 106% | MDA-MB-435 melanoma 111% | SW-620 colon 113% | MCF7 breast 98.3% | HCT-116 colon 100% | KM12 colon 110%

CCCCn1c(=O)[nH]c(N)c(C(c2ccc(F)cc2)c2c(N)[nH]c(=O)n(CCCC)c2=O)c1=O
inactive: SR leukemia 42% | RPMI-8226 leukemia 50% | OVCAR-8 ovarian 66.5% | OVCAR-5 ovarian 94.4% | SK-OV-3 ovarian 80.6% | IGROV1 ovarian 78.8% | OVCAR-3 ovarian 54% | HS 578T breast 81.1% | NCI/ADR-RES ovarian 96.7% | T-47D breast 39.6% | MDA-MB-435 melanoma 64.7% | SW-620 colon 91.1% | MCF7 breast 46.8% | HCC-2998 colon 72.9% | KM12 colon 61.3%

C[C@]12CCC(=O)C[C@H]1CC[C@@H]1[C@@H]2CC[C@@]2(C)[C@H]1CC[C@]2(O)C(=O)CO
inactive: SR leukemia 106% | RPMI-8226 leukemia 103% | OVCAR-8 ovarian 108% | OVCAR-5 ovarian 92.3% | SK-OV-3 ovarian 105% | IGROV1 ovarian 103% | OVCAR-3 ovarian 115% | HS 578T breast 99.1% | NCI/ADR-RES ovarian 107% | T-47D breast 99.5% | BT-549 breast 105% | MDA-MB-435 melanoma 102% | SW-620 colon 108% | MCF7 breast 91.1% | HCT-116 colon 110% | KM12 colon 110%

COc1ccc(C2CC(c3ccc4ccccc4c3)=NN2c2nc(O)c(C3=c4cc(Cl)ccc4=NC3=O)s2)cc1 (stereo unspecified)
active: SR leukemia -34.4% | RPMI-8226 leukemia -3.59% | OVCAR-8 ovarian -16.1% | OVCAR-5 ovarian -7.92% | OVCAR-4 ovarian -61.5% | IGROV1 ovarian -11.5% | OVCAR-3 ovarian -83.1% | HS 578T breast -5.85% | T-47D breast -79.9% | BT-549 breast -26% | MDA-MB-435 melanoma -64.6% | SW-620 colon -42.4% | MCF7 breast -22.4% | HCC-2998 colon -54.1% | KM12 colon -59.3%
inactive: NCI/ADR-RES ovarian 58.8%

CC(=O)c1cc2c(o1)C(=O)c1ccccc1C2=O
active: SR leukemia 1.01% | RPMI-8226 leukemia -44% | OVCAR-8 ovarian -43.8% | OVCAR-5 ovarian -86.1% | OVCAR-4 ovarian -96.9% | IGROV1 ovarian -66.9% | OVCAR-3 ovarian -85.5% | HS 578T breast -23.7% | NCI/ADR-RES ovarian -13.2% | T-47D breast -25.3% | BT-549 breast -87.7% | MDA-MB-435 melanoma -94.4% | MCF7 breast -65.6% | HCT-116 colon -83.6% | HCC-2998 colon -87.8% | KM12 colon -63.6%

COc1ccc2c(c1)/C(=C\c1sc(=S)[nH]c1O)C(C(=O)O)=N2
inactive: SR leukemia 110% | RPMI-8226 leukemia 101% | OVCAR-8 ovarian 99% | OVCAR-5 ovarian 101% | OVCAR-4 ovarian 101% | IGROV1 ovarian 107% | OVCAR-3 ovarian 98.8% | HS 578T breast 94% | NCI/ADR-RES ovarian 102% | BT-549 breast 109% | MDA-MB-435 melanoma 100% | SW-620 colon 95.2% | MCF7 breast 97.7% | HCT-116 colon 99.6% | HCC-2998 colon 103% | KM12 colon 99.6%

COc1cc2oc(-c3cccc(C(=O)Nc4ccc(C#N)cc4)c3)cc(=O)c2c(O)c1OC
inactive: SR leukemia 62.2% | RPMI-8226 leukemia 51.3% | OVCAR-8 ovarian 29.1% | OVCAR-5 ovarian 66.5% | OVCAR-4 ovarian 11.7% | IGROV1 ovarian 84.6% | OVCAR-3 ovarian 51.3% | HS 578T breast 83.4% | NCI/ADR-RES ovarian 51.2% | BT-549 breast 44.7% | MDA-MB-435 melanoma 68.3% | SW-620 colon 78% | MCF7 breast 48.5% | HCT-116 colon 55.5% | HCC-2998 colon 83.1% | KM12 colon 38.9%

CC(C)OCCCNCC(=O)Nc1ccc(S(=O)(=O)c2ccc(NC(=O)CNCCCOC(C)C)cc2)cc1
inactive: SR leukemia 61.6% | RPMI-8226 leukemia 92.8% | OVCAR-8 ovarian 105% | OVCAR-5 ovarian 116% | SK-OV-3 ovarian 111% | IGROV1 ovarian 75.9% | OVCAR-3 ovarian 105% | HS 578T breast 87.6% | NCI/ADR-RES ovarian 112% | T-47D breast 103% | BT-549 breast 102% | MDA-MB-435 melanoma 101% | SW-620 colon 87.6% | MCF7 breast 85.8% | HCT-116 colon 81.3% | HCC-2998 colon 73.8% | KM12 colon 99.8%

CC(=[N-])N1CCC[C@@H](Nc2c3ccccc3nc3ccccc23)C1.[Cl][Pt].[NH-]CCC[NH-]
active: OVCAR-3 ovarian 3.95%
inactive: SR leukemia 17.1% | RPMI-8226 leukemia 30.1% | OVCAR-8 ovarian 39.1% | OVCAR-5 ovarian 39% | OVCAR-4 ovarian 20.4% | IGROV1 ovarian 17.2% | HS 578T breast 51.7% | NCI/ADR-RES ovarian 85% | T-47D breast 14.8% | BT-549 breast 79% | MDA-MB-435 melanoma 81.9% | SW-620 colon 20.5% | MCF7 breast 10.6% | HCT-116 colon 14.9% | HCC-2998 colon 49.7% | KM12 colon 49%

O=c1oc2ccc(Cl)cc2cc1-c1cs/c(=N/N=C\c2ccc(Cl)cc2)n1/N=C/c1ccc(Cl)cc1
inactive: SR leukemia 83.4% | RPMI-8226 leukemia 103% | OVCAR-8 ovarian 96.5% | OVCAR-5 ovarian 107% | SK-OV-3 ovarian 111% | IGROV1 ovarian 108% | OVCAR-3 ovarian 106% | HS 578T breast 101% | NCI/ADR-RES ovarian 106% | BT-549 breast 109% | MDA-MB-435 melanoma 103% | SW-620 colon 104% | MCF7 breast 95.7% | HCT-116 colon 91.9% | HCC-2998 colon 103% | KM12 colon 107%

Cc1ccc(S(=O)(=O)N(CC[C@@H]2C[C@H]2c2cc3ccccc3o2)C(=O)NC2CCCCC2)cc1
inactive: SR leukemia 100% | RPMI-8226 leukemia 107% | OVCAR-8 ovarian 98.8% | OVCAR-5 ovarian 95.7% | OVCAR-4 ovarian 93% | IGROV1 ovarian 95.8% | OVCAR-3 ovarian 104% | HS 578T breast 89.8% | NCI/ADR-RES ovarian 86.9% | T-47D breast 70.9% | BT-549 breast 112% | MDA-MB-435 melanoma 101% | MCF7 breast 93.4% | HCT-116 colon 85% | HCC-2998 colon 101% | KM12 colon 105%

COc1cccc(-c2cnco2)c1OCc1c(C)c(COc2c(OC)cccc2-c2cnco2)c(C)c(COc2c(OC)cccc2-c2cnco2)c1C
active: OVCAR-4 ovarian 7.51%
inactive: SR leukemia 64.2% | RPMI-8226 leukemia 47.4% | OVCAR-8 ovarian 56.7% | OVCAR-5 ovarian 74.9% | IGROV1 ovarian 80.2% | OVCAR-3 ovarian 63.1% | HS 578T breast 30.8% | NCI/ADR-RES ovarian 81.2% | T-47D breast 33.5% | BT-549 breast 39.2% | MDA-MB-435 melanoma 54.9% | SW-620 colon 75% | MCF7 breast 65.5% | HCC-2998 colon 99.3% | KM12 colon 64.9%
